Data from publication PMC5700166.

biological target: T1, GST-Nv-NF-kB (Ser allele) (Nematostella vectensis, UniProt A7UNT2 2-411); assay: protein-binding microarray (PBM); PBM: ~300 nM protein, 6 mM HEPES pH 7.8, 80 mM KCl, 0.5 mM EDTA, 0.5 mM EGTA, 6% glycerol, 35 ng/ul poly-dIdC, 1% milk, 1 h, room temperature; Ap Aiptasia and Nv Nematostella (sea anemones) / Co Capsaspora / Aq Amphimedon (sponge) / Dm Drosophila / Hu human; RHD is the Rel homology domain; high values mean tight binding; details: dsDNA, one strand shown
T1 sequence: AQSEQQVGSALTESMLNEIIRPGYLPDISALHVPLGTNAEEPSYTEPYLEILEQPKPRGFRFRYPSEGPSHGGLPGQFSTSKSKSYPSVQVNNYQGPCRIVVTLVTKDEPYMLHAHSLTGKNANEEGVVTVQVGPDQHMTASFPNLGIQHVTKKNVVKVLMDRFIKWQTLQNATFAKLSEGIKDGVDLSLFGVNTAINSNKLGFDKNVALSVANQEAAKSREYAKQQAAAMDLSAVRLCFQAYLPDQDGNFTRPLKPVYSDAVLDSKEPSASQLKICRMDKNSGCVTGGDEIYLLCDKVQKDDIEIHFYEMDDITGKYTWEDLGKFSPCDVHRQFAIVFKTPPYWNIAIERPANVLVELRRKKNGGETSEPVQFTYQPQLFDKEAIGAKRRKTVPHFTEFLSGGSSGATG

Row | Sequence | binding signal [z-score]
1 | CCGATTAACATCAGGGGATATAATGATGTTAATCGGGTCTTGATTCGCTTGACGCTGCTG | 6.48
2 | CCGATTAACATCAGGCATCCCCCTGATGTTAATCGGGTCTTGATTCGCTTGACGCTGCTG | 4.92
3 | CCGATTAACATCACGCGTCTACCTGATGTTAATCGGGTCTTGATTCGCTTGACGCTGCTG | 1.34
4 | CCGATTAACATCAGGGGGGGAGATGATGTTAATCGGGTCTTGATTCGCTTGACGCTGCTG | 4.31
5 | CCGATTAACATCAGGGGGGGGAATGATGTTAATCGGGTCTTGATTCGCTTGACGCTGCTG | 6.53
6 | CCGATTAACATCATACCCCCCCATGATGTTAATCGGGTCTTGATTCGCTTGACGCTGCTG | 3.11
7 | CCGATTAACATCAAAAAATCTCCTGATGTTAATCGGGTCTTGATTCGCTTGACGCTGCTG | 1.5
8 | CCGATTAACATCACAGAGTCCCCTGATGTTAATCGGGTCTTGATTCGCTTGACGCTGCTG | 6.04
9 | CCGATTAACATCACCCCCCCCCGTGATGTTAATCGGGTCTTGATTCGCTTGACGCTGCTG | 5.34
10 | CCGATTAACATCAGGGGGGAGAATGATGTTAATCGGGTCTTGATTCGCTTGACGCTGCTG | 6.04
11 | CCGATTAACATCAAAAGCCCCCCTGATGTTAATCGGGTCTTGATTCGCTTGACGCTGCTG | 4.86
12 | CCGATTAACATCAATCCCCCCCCTGATGTTAATCGGGTCTTGATTCGCTTGACGCTGCTG | 6.45
13 | CCGATTAACATCAGGGGGGAACATGATGTTAATCGGGTCTTGATTCGCTTGACGCTGCTG | 6.09
14 | CCGATTAACATCAGGAGATCCCCTGATGTTAATCGGGTCTTGATTCGCTTGACGCTGCTG | 6.55
15 | CCGATTAACATCAGAACCCCCCCTGATGTTAATCGGGTCTTGATTCGCTTGACGCTGCTG | 5.04
16 | CCGATTAACATCAAATTCCCTTATGATGTTAATCGGGTCTTGATTCGCTTGACGCTGCTG | 6.07
17 | CCGATTAACATCACCTCCCCCCCTGATGTTAATCGGGTCTTGATTCGCTTGACGCTGCTG | 4.34
18 | CCGATTAACATCAGGGGGGATACTGATGTTAATCGGGTCTTGATTCGCTTGACGCTGCTG | 4.8
19 | CCGATTAACATCAGGGGCTTACCTGATGTTAATCGGGTCTTGATTCGCTTGACGCTGCTG | 3.61
20 | CCGATTAACATCAAAAAACCCCATGATGTTAATCGGGTCTTGATTCGCTTGACGCTGCTG | 6.05

Row | Sequence | binding signal [z-score]
21 | CCGATTAACATCAGAAAATCACCTGATGTTAATCGGGTCTTGATTCGCTTGACGCTGCTG | 4.87
22 | CCGATTAACATCAAAGCACCCCCTGATGTTAATCGGGTCTTGATTCGCTTGACGCTGCTG | 4.9
23 | CCGATTAACATCAAAAAAACACCTGATGTTAATCGGGTCTTGATTCGCTTGACGCTGCTG | 5.3
24 | CCGATTAACATCAGGGGATATACTGATGTTAATCGGGTCTTGATTCGCTTGACGCTGCTG | 5.69
25 | CCGATTAACATCACTTTGGGAAATGATGTTAATCGGGTCTTGATTCGCTTGACGCTGCTG | 1.89
26 | CCGATTAACATCAACTATCCCCCTGATGTTAATCGGGTCTTGATTCGCTTGACGCTGCTG | 5.03
27 | CCGATTAACATCAAGGGAATTCCTGATGTTAATCGGGTCTTGATTCGCTTGACGCTGCTG | 6.53
28 | CCGATTAACATCACGTGGGGCGTTGATGTTAATCGGGTCTTGATTCGCTTGACGCTGCTG | 1.01
29 | CCGATTAACATCAGGGGACCCCCTGATGTTAATCGGGTCTTGATTCGCTTGACGCTGCTG | 5.69
30 | CCGATTAACATCAGGGGGTATTATGATGTTAATCGGGTCTTGATTCGCTTGACGCTGCTG | 6.38
31 | CCGATTAACATCAGCTCCCCCCCTGATGTTAATCGGGTCTTGATTCGCTTGACGCTGCTG | 3.44
32 | CCGATTAACATCAAAATACCCCTTGATGTTAATCGGGTCTTGATTCGCTTGACGCTGCTG | 6.34
33 | CCGATTAACATCAAAAAACCCCGTGATGTTAATCGGGTCTTGATTCGCTTGACGCTGCTG | 6.46
34 | CCGATTAACATCAGAAACTTCCCTGATGTTAATCGGGTCTTGATTCGCTTGACGCTGCTG | 4.61
35 | CCGATTAACATCAGAACATCCCCTGATGTTAATCGGGTCTTGATTCGCTTGACGCTGCTG | 6.48
36 | CCGATTAACATCAGGGGGGTTACTGATGTTAATCGGGTCTTGATTCGCTTGACGCTGCTG | 4.18
37 | CCGATTAACATCAGGGACGCCCCTGATGTTAATCGGGTCTTGATTCGCTTGACGCTGCTG | 3.51
38 | CCGATTAACATCAAGGGGGGGAGTGATGTTAATCGGGTCTTGATTCGCTTGACGCTGCTG | 4.08
39 | CCGATTAACATCAGGGGGTTCACTGATGTTAATCGGGTCTTGATTCGCTTGACGCTGCTG | 4.69
